Where “and” joins values, the source holds several entries; their conditions need not be identical. Identical values can stand only once. Among all 320,000 compounds or so, about 22,000 (6.9%) were called active. Inconclusive results (about 27%) are left out. The list comes from a sample in which actives are over-represented; it also holds similar structures and randomly drawn compounds. Where a call stands in place of a potency, no number is given. A number with no mark means an inactive call. Calls come from the whole dose curve; as a rule, active = well fitted inhibition curve with a large enough effect; inconclusive = small, poorly fitted or top-dose-only effect, or another doubt; inactive = no such curve, though single readings can be large or run the other way.
Potency is the fitted concentration of half-maximal effect.

The test can be described thus: Primary qHTS for delayed death inhibitors of the malarial parasite plastid, 96 hour incubation. The following applies: P. falciparum luciferase reporter growth; series mostly up to 28.7 µM. The method, boiled down:
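Luminescence readout: decreased luciferase signal marks inhibited growth of reporter-expressing P. falciparum in infected red cells (2% hematocrit, 0.05% parasitemia final), exposed to compound two generations (96 h, 37 C, 5% CO2).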
A general note: qHTS replaces the single test concentration by a dilution series.
As for `Nc1nnc(SCC(=O)NCC(=O)Nc2ccc(F)c(F)c2F)s1`, the Potency entry is “inactive”. On the same count and under the same terms, next, `c1ccc(-c2oc3ncnc(N4CCOCC4)c3c2-c2ccccc2)cc1`: “inactive”; `COc1cccc(CSc2nc3nc(C)cc(C)n3n2)c1`: “inactive”; `COc1cccc(NC(=O)C2CCCN(c3ncnc4c3nc3n4CCCCC3)C2)c1` (stereo not drawn): 8.28 µM (active). The same measure, in the same setting: next, `Cc1ccc(Oc2nc3ccccc3n3c(C)nnc23)cc1`: “inactive”. `C/C(=C/c1ccccc1)C(=O)N1CCN(c2ccccc2)CC1`: the Potency entry was “inactive”.

On to `CCOC(=O)C1=C(O)/C(=C/c2ccc(OCC(=O)Nc3ccc(C)cc3)cc2)N=C1C`, for which the Potency entry was “inactive”. For the molecule `COC(=O)c1ccc2c(=O)n(CCN3CCOCC3)c(SCC(=O)Nc3cccc(OC)c3)nc2c1`, the Potency was 13.1 µM (active).

Turning to `Cn1nc(C(C)(C)C)c([N+](=O)[O-])c1C(N)=O`, the Potency entry was “inactive”. The same measure, in the same setting: with `CSc1ccc(-c2c(C#N)c(N)nc3c2c(C)nn3-c2ccccc2)cc1` the figure was 2.08 µM (active); with `O=S(=O)(NC1CCCC1)c1ccc(-n2cnnn2)cc1`, “inactive”; with `Cc1cccc(N2C(=O)C3C(c4ccccc4)OC4(C(=O)c5ccccc5C4=O)C3C2=O)c1` (stereo not drawn), “inactive”.

With `COc1ccccc1/C=N/N1CCN(Cc2ccccc2Cl)CC1`, the Potency entry was “inactive”. In the case of `CCc1nnc(NC(=O)CSc2nc3c(c(=O)n2-c2ccccc2OC)SCC3)s1`, the Potency is 8.28 µM (active). Regarding `CS(=O)(=O)Nc1cccc(C2=NN(C(=O)c3cccc(F)c3)C(c3cccs3)C2)c1` (stereo not drawn), the Potency result was “inactive”. `O=C(O)/C=C\C(=O)Nc1ccc(OCc2ccccc2)cc1`: the Potency was 4.15 µM (active). On the same count and under the same terms, next, `Cc1cc(NC(=O)COc2ccccc2C#N)no1`: “inactive”; `Cc1cc(F)ccc1N1CCC(N2CCN(C)C(CCO)C2)CC1` (stereo not drawn): “inactive”.

Turning to `Cc1ccc2nc(-c3ccccc3)cc(C(=O)O)c2c1`, the Potency entry is “inactive”. As to `COc1cc(OC)c2ccc(=O)oc2c1C(CCN1CCN(c2ccccc2)CC1)c1ccc2c(c1)OCO2` (stereo not drawn), the Potency was 9.28 µM (active). Still for that read-out and setting: with `Cc1ccc(S(=O)(=O)N(C)CC(=O)OCC(=O)N2CC(=O)Nc3ccccc32)cc1` the entry was “inactive”. Same read-out and setting: with `Cc1cccc(S(=O)(=O)CC(=O)Nc2nc(-c3ccccc3)cs2)c1` the entry was “inactive”; with `Cc1c(CC(=O)NCC(=O)NCC(=O)O)c(=O)oc2cc3oc4c(c3cc12)CCCC4`, “inactive”. Take `COc1ccccc1C(=O)COC(=O)CSCC(=O)Nc1cc(C)on1`: the Potency entry is “inactive”. As for `C=CCC1(CC=C)CCCN1C(=O)CC1C(=O)NCCN1Cc1ccccc1OC` (stereo not drawn), the Potency is 10.4 µM (active). The same measure, in the same setting: next, `Cc1ccc(S(=O)(=O)Nc2nc(CN3CCOCC3)nc3sc(C)c(C)c23)cc1`: “inactive”; `COc1ccc(Cl)cc1NC(=O)NCC1CCN(Cc2ccccc2F)CC1`: “inactive”. Regarding `Cc1cc(NC(=O)Nc2ccc(Cl)cc2)n(-c2ccccc2)n1`, the Potency result is “inactive”. `CCc1c(C)nc2cc(C)[nH]n2c1=O`: the Potency is 3.7 µM (active). The same measure, in the same setting: with `CN(NC(=O)c1ccccc1)c1nc2ccccc2nc1C(F)(F)F` the entry was “inactive”. The same measure, in the same setting: with `COc1cc2c(cc1OC)/C(=C/C(=O)c1ccc(NC(C)=O)cc1)NCC2` the entry was “inactive”. On to `CCCc1ccc(C(=O)COC(=O)CN2C(=O)NC3(CCCCC3C)C2=O)cc1` (stereo not drawn), for which the Potency result is “inactive”. For the molecule `CCN(CC(=O)NCC(=O)Nc1cccc(C)c1C)Cc1ccccc1`, the Potency result is “inactive”.

On to `CCN(CC(=O)Nc1c(F)cccc1F)C(=O)CN1c2cccc3cccc(c23)S1(=O)=O`, for which the Potency entry was “inactive”. Take `Cc1ccc(NC(=O)C2CC(c3ccc(F)cc3)=NO2)cc1` (stereo not drawn): the Potency was 4.15 µM (active). On the same count and under the same terms, with `Cc1ccc(OCC(=O)Nc2ccccc2C(=O)NC2CC2)cc1C` the entry was “inactive”; with `CCn1cnc2scc(-c3ccc(C)c(C)c3)c2c1=O`, “inactive”. As to `COc1cccc(N(CC(=O)NC2CCCC2)C(=O)Cn2nnc(-c3ccc(C)cc3)n2)c1`, the Potency entry was “inactive”. On the same count and under the same terms, with `CCN(CC)CCNC(=O)C1c2ccccc2C(=O)N(C)C1c1cn(C)c2ccccc12` (stereo not drawn) the figure was 2.94 µM (active); with `COc1ccc(S(=O)(=O)NCCOc2ccccc2)cc1F`, “inactive”.

Take `Cc1ccc(Cl)c(NC(=O)CN2CCN(C=O)CC2)c1`: the Potency result was “inactive”. The same measure, in the same setting: with `CCCCn1c(-c2cccc(C)c2)nc2cc3[nH]c(=O)c(C(C)C)nc3cc21` the figure was 4.15 µM (active).

Take `Cc1cc(C(C)(C)C)cc(S(=O)(=O)Nc2ccc(C(=O)O)cc2)c1C`: the Potency result was “inactive”.

Turning to `CC(C)c1csc(CN2CCC(CO)(Cc3ccccc3)CC2)n1`, the Potency entry is “inactive”. Same read-out and setting: next, `Cc1ccc(C(=O)NCCN2CCOCC2)cc1C`: 7.38 µM (active); `CC(=O)c1ccc(NC(=O)CCc2nnc3ccc(NCc4ccco4)nn23)cc1`: “inactive”. Take `Cc1nc(COc2cc3oc(=O)cc(C)c3cc2Cl)cs1`: the Potency entry is “inactive”. Turning to `CCOc1ccc(C2C(C#N)=C(N)N(N(C)C)C3=C2C(=O)CCC3)cc1` (stereo not drawn), the Potency result was “inactive”. Consider `N/C(=N\OC(=O)Cc1ccccc1[N+](=O)[O-])c1ccc(Br)cc1`, for which the activity change, negative = inhibition was 12.7% [at 5.75 µM]. For the molecule `Cc1ccc(S(=O)(=O)NCCC(=O)NC2CCN(Cc3ccccc3)CC2)cc1`, the Potency result was “inactive”.

As to `O=C(COc1cccc(Cl)c1)NCc1ccccc1`, the Potency result is “inactive”. Take `CC(C)(Oc1ccc(Cl)cc1)C(=O)OCC(=O)NCCc1ccc(S(N)(=O)=O)cc1`: the Potency result is “inactive”.

Take `CCC(C(=O)OCCN(CC)CC)c1ccccc1` (stereo not drawn): the Potency entry was “inactive”.

Consider `O=C(NCCN1CCOCC1)/C(=C/c1ccc(F)cc1)NC(=O)c1ccccc1`, for which the Potency entry is “inactive”.

On to `CN(C)CCN(C(=O)CN1C(=O)c2ccccc2C1=O)c1nc2cc3c(cc2s1)OCCO3`, for which the Potency entry is “inactive”. Take `CC(=O)c1ccc(NC(=O)CCNS(=O)(=O)c2cc(Br)cnc2N)cc1`: the Potency entry is “inactive”. As to `Oc1c(Cl)cc(Cl)c(Cl)c1Cc1c(O)c(Cl)cc(Cl)c1Cl`, the Potency is 12 µM (active) and 9.28 µM (active). `O=S(=O)(Oc1ccccc1C(=S)N1CCOCC1)c1ccc(Cl)cc1`: the Potency result was “inactive”. The same measure, in the same setting: next, `CCOC(=O)c1c(NC(=O)CSc2nnc(CNc3ccc(C)cc3C)o2)sc(C)c1C`: 8.28 µM (active). With `COCCOCCn1cnc2ccccc21`, the Potency result was “inactive”. Same read-out and setting: with `Oc1ccc(/C=N/Nc2nc(-c3ccccc3F)nc3ccccc23)c(O)c1` the figure was 11.7 µM (active).

In the case of `CCOc1ccc(S(=O)(=O)Nc2ccc(S(=O)(=O)Nc3cc(OC)ccc3OC)cc2)cc1`, the Potency entry is “inactive”. In the case of `O=C(COC(=O)c1ccc[nH]c1=O)Nc1ccc2c(c1)OC(F)(F)O2`, the Potency result was “inactive”. Take `CCOc1ccc(-n2cnc3c(=O)[nH]c(N)nc32)cc1`: the Potency entry is “inactive”. With `COc1ccccc1C(=O)NCCn1cc(SCC(=O)NCc2ccco2)c2ccccc21`, the Potency entry was “inactive”. On to `COc1ccc(-n2ncc3c2CC(C)(C)CC3NC(=O)CCc2c(C)noc2C)cc1` (stereo not drawn), for which the Potency result was “inactive”.

Regarding `COc1ccc(-c2cc(=O)oc3cc(OCC(=O)N[C@@H](Cc4c[nH]c5ccccc45)C(=O)O)ccc23)cc1`, the Potency result is “inactive”. For `O=C(O)CC(CC(=O)N1CCOCC1)c1ccccc1` (stereo not drawn), the Potency entry is “inactive”. Consider `O=C(O)CC(c1ccccc1F)N1Cc2ccccc2C1=O` (stereo not drawn), for which the Potency result was “inactive”. Still for that read-out and setting: next, `COc1ccc(C2CC(c3cccs3)=Nc3ccccc3S2)cc1OC` (stereo not drawn): “inactive”; `O=C(CCC1CCCN(C(=O)Cc2ccc(F)cc2)C1)N1CCN(c2ccccn2)CC1` (stereo not drawn): “inactive”; `O=C(NCCS(=O)(=O)NCc1ccc(Cl)cc1)c1ccccc1`: “inactive”. Regarding `COc1ccc(C2CC(c3cccs3)=NN2C(=O)COC(=O)c2cc3ccccc3cc2O)cc1OC` (stereo not drawn), the Potency entry is “inactive”. For `CCNc1nc(Oc2ccc(C(=O)OC)cc2)nc(N2CCOCC2)n1`, the Potency entry was “inactive”. The same measure, in the same setting: with `Cc1nnc2n1N=C(c1ccc3c(c1)NC(=O)CO3)CS2` the entry was “inactive”; with `COc1ccc(C(=O)NCC(=O)N/N=C/c2ccc([N+](=O)[O-])o2)cc1OC`, 1.85 µM (active). Same read-out and setting: with `COc1ccccc1C1CCN(C(=S)Nc2ccc(Br)cc2)CC1` the entry was “inactive”; with `C/C(=N\NC(=S)NCc1ccccc1)c1ccc(Cl)cc1`, “inactive”; with `CCCCn1c(N)c(N(CCOC)C(=O)CSCC(=O)Nc2cccc(C)c2)c(=O)[nH]c1=O`, “inactive”. Still for that read-out and setting: with `Cc1cccc(N2CC(C(=O)Nc3ccccc3N3CCCC3)CC2=O)c1C` (stereo not drawn) the figure was 5.22 µM (active); with `COc1ccc(NC(=O)N2CCCC(C(=O)Nc3ccccc3OC)C2)cc1` (stereo not drawn), “inactive”.

With `CCOc1ccc(CN2CCC(n3nccc3NC(=O)C3CC3)CC2)cc1CO`, the Potency result is “inactive”. With `CC(=O)N1CCC(C(=O)OCc2ccc(Cl)cc2)(c2ccccc2)CC1`, the Potency entry is “inactive”. Turning to `COc1ccc(C)cc1N(C(=O)Cn1nnc(-c2ccc(C)o2)n1)C(C(=O)NC1CCCC1)c1ccncc1` (stereo not drawn), the Potency is 8.28 µM (active).

`CCOC(=O)c1c(NC(=O)Cn2nc(C(F)(F)F)cc2C)sc2c1CCC2`: the Potency entry is “inactive”. Same read-out and setting: with `O=C(NC1CCCCCCC1)c1cccs1` the entry was “inactive”; with `O=C(Nc1nc2ccc([N+](=O)[O-])cc2s1)c1ccc(S(=O)(=O)N2CCCc3ccccc32)cc1`, “inactive”; with `CC(=O)c1ccc(NC(=O)Nc2ccc([N+](=O)[O-])cc2C)cc1`, 9.28 µM (active). As for `COc1ccc(CNC(=O)C(=O)N2CCC3(CC2)OCCN3S(=O)(=O)c2ccc(C)cc2)cc1`, the Potency result is “inactive”. For the molecule `CN(C)CCCN=Cc1c(O)n(Cc2ccco2)c(=O)[nH]c1=O`, the Potency entry was “inactive”. Regarding `Cc1ccccc1NC(=O)CCNS(=O)(=O)c1ccc2[nH]c(=O)oc2c1`, the Potency result was “inactive”. `Cn1c(=O)c2sccc2n(Cc2ccc(Br)cc2)c1=O`: the Potency result was “inactive”. On the same count and under the same terms, with `COC(=O)C1=C(Nc2ccc(OC)cc2)C=C(C)C(C(=O)OC)C1c1ccc(C)cc1` (stereo not drawn) the entry was “inactive”; with `CC(C)S(=O)(=O)c1csc(NC(=O)Nc2ccc(Cl)cc2)c1Cl`, 1.17 µM (active).

As to `CN(C)N(C)C(=O)C(O)(c1ccccc1)c1ccccc1`, the Potency entry is “inactive”. On the same count and under the same terms, next, `CCc1ccccc1NC(=O)CSc1nnc(CCNC(=O)OC(C)(C)C)o1`: “inactive”; `Cc1ccc(NC(=O)CN(C)C(=O)Cn2nnc(-c3ccccc3)n2)cc1`: “inactive”; `CCCN1C(=O)C(Cc2nc3ccccc3c(=O)n2-c2ccccc2)c2cc(C)ccc21` (stereo not drawn): 6.57 µM (active).
